# Measurements published in publication PMC9911399, “Two distinct binding modes provide the RNA-binding protein RbFox with extraordinary sequence specificity”.
# Positions count from the first letter of the chain named. Whole data set: some 16,000 sequences, median “ka relative to ugcaugu” near 0.096, cut for the highest 2% near 0.35. The sample holds the highest values, similar sequences and a random draw of the others, so the mix is not that of the screen.
# T1: RBFOX1 RRM RbFoxmut (Fox-RRM*) (Homo sapiens, UniProt Q9NWB1 109-208, R118D;E147R;N151S;E152T)
# T1 sequence: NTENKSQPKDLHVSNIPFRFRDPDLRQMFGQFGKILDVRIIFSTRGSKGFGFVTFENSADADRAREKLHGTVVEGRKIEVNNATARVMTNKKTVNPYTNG
# B1: GCAUAUA (DNA:RNA)
# RNA: GGGAGACCGGAAUUCAGAUUGUCCGCAUAUAUUAAAUCCCGUCGUAGCCACCA
# DNA 1: CAATCTGAATTCCGGTCTCCC
# DNA 2: TGGTGGCTACGACGGGATT
# B2: ACAUGUA (DNA:RNA)
# RNA: B1 RNA with G25A, A29G
# DNA 1: CAATCTGAATTCCGGTCTCCC
# DNA 2: TGGTGGCTACGACGGGATT
# B3: GGAUGUA (DNA:RNA)
# RNA: B1 RNA with C26G, A29G
# DNA 1: CAATCTGAATTCCGGTCTCCC
# DNA 2: TGGTGGCTACGACGGGATT
# B4: AGACUAU (DNA:RNA)
# RNA: B1 RNA with G25A, C26G, U28C, A29U, U30A, A31U
# DNA 1: CAATCTGAATTCCGGTCTCCC
# DNA 2: TGGTGGCTACGACGGGATT
# B5: CGUCGCC (DNA:RNA)
# RNA: GGGAGACCGGAAUUCAGAUUGUCCCGUCGCCUUAAAUCCCGUCGUAGCCACCA
# DNA 1: CAATCTGAATTCCGGTCTCCC
# DNA 2: TGGTGGCTACGACGGGATT
# B6: UCACCUC (DNA:RNA)
# RNA: B1 RNA with G25U, U28C, A29C, A31C
# DNA 1: CAATCTGAATTCCGGTCTCCC
# DNA 2: TGGTGGCTACGACGGGATT
# B7: AAAAUUC (DNA:RNA)
# RNA: B1 RNA with G25A, C26A, U28A, A29U, A31C
# DNA 1: CAATCTGAATTCCGGTCTCCC
# DNA 2: TGGTGGCTACGACGGGATT
# B8: GAAAUGG (DNA:RNA)
# RNA: B1 RNA with C26A, U28A, A29U, U30G, A31G
# DNA 1: CAATCTGAATTCCGGTCTCCC
# DNA 2: TGGTGGCTACGACGGGATT
# B9: CGUAUGG (DNA:RNA)
# RNA: B5 RNA with C28A, G29U, C30G, C31G
# DNA 1: CAATCTGAATTCCGGTCTCCC
# DNA 2: TGGTGGCTACGACGGGATT
# B10: GUUAUGG (DNA:RNA)
# RNA: B5 RNA with C25G, G26U, C28A, G29U, C30G, C31G
# DNA 1: CAATCTGAATTCCGGTCTCCC
# DNA 2: TGGTGGCTACGACGGGATT
# B11: GAAUGGG (DNA:RNA)
# RNA: B1 RNA with C26A, A29G, U30G, A31G
# DNA 1: CAATCTGAATTCCGGTCTCCC
# DNA 2: TGGTGGCTACGACGGGATT
# B12: AGAUUGG (DNA:RNA)
# RNA: B1 RNA with G25A, C26G, A29U, U30G, A31G
# DNA 1: CAATCTGAATTCCGGTCTCCC
# DNA 2: TGGTGGCTACGACGGGATT
# B13: AGAAUGG (DNA:RNA)
# RNA: B5 RNA with C25A, U27A, C28A, G29U, C30G, C31G
# DNA 1: CAATCTGAATTCCGGTCTCCC
# DNA 2: TGGTGGCTACGACGGGATT
# B14: GUAUGGU (DNA:RNA)
# RNA: B1 RNA with C26U, A29G, U30G, A31U
# DNA 1: CAATCTGAATTCCGGTCTCCC
# DNA 2: TGGTGGCTACGACGGGATT
# B15: CGAAUGG (DNA:RNA)
# RNA: B5 RNA with U27A, C28A, G29U, C30G, C31G
# DNA 1: CAATCTGAATTCCGGTCTCCC
# DNA 2: TGGTGGCTACGACGGGATT
# B16: GGAAUGG (DNA:RNA)
# RNA: B1 RNA with C26G, U28A, A29U, U30G, A31G
# DNA 1: CAATCTGAATTCCGGTCTCCC
# DNA 2: TGGTGGCTACGACGGGATT
# B17: GUAAUGG (DNA:RNA)
# RNA: B1 RNA with C26U, U28A, A29U, U30G, A31G
# DNA 1: CAATCTGAATTCCGGTCTCCC
# DNA 2: TGGTGGCTACGACGGGATT
# B18: AGAAUUG (DNA:RNA)
# RNA: B1 RNA with G25A, C26G, U28A, A29U, A31G
# DNA 1: CAATCTGAATTCCGGTCTCCC
# DNA 2: TGGTGGCTACGACGGGATT
# B19: GGUAUGG (DNA:RNA)
# RNA: B5 RNA with C25G, C28A, G29U, C30G, C31G
# DNA 1: CAATCTGAATTCCGGTCTCCC
# DNA 2: TGGTGGCTACGACGGGATT
# Molecular target: T1, RBFOX1 RRM RbFoxmut (Fox-RRM*)
# Assay: EMSA; HiTS-Eq, 1 nM pool, 10 min; buffer printed only for the single-RNA assays: 10 mM Tris pH 7.5, 150 mM NaCl, 3.4 mM EDTA, 0.001% NP-40, 30 C
# Settings: tags: His6 N-terminal (pET28a); label: 5' 32P
# Summary of the method: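 Purified RbFox RRM (wild type or mutant) was equilibrated for 10 min in 50 µL with 1 nM of a 5′-radiolabelled pool of RNA with 7 randomized nucleotides, its flanks annealed to DNA oligonucleotides, across increasing protein concentrations. Free RNA was separated by 8% native PAGE, excised, reverse-transcribed, PCR-barcoded and sequenced on an Illumina HiSeq 2500. Relative association constants came from read-count changes of each variant against the control reaction, normalised to the cognate motif.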
row,Binder,binding signal
1,B1,0.169 KA relative to UGCAUGU
2,B2,0.2 KA relative to UGCAUGU
3,B3,0.285 KA relative to UGCAUGU
4,B4,0.0902 KA relative to UGCAUGU
5,B5,0.0841 KA relative to UGCAUGU
6,B6,0.0699 KA relative to UGCAUGU
7,B7,0.0842 KA relative to UGCAUGU
8,B8,0.0639 KA relative to UGCAUGU
9,B9,0.261 KA relative to UGCAUGU
10,B10,0.123 KA relative to UGCAUGU
11,B11,0.21 KA relative to UGCAUGU
12,B12,0.125 KA relative to UGCAUGU
13,B13,0.541 KA relative to UGCAUGU
14,B14,0.325 KA relative to UGCAUGU
15,B15,0.72 KA relative to UGCAUGU
16,B16,0.724 KA relative to UGCAUGU
17,B17,0.0836 KA relative to UGCAUGU
18,B18,0.129 KA relative to UGCAUGU
19,B19,0.419 KA relative to UGCAUGU
